Compound activity: PubChem BioAssay, National Center for Advancing Translational Sciences (NCATS)
Sampled rows, rich in hits. Any-hit rate of the full collection: about 16%.
miR-21 act: qHTS Assay for Modulators of miRNAs and/orActivators of miR-21. HeLa miR-21 FLuc reporter, luciferase, 48 h. Potency, µM (top dose mostly 38.3 µM), without a hit: at the top dose activity change, positive = activation, actives largely listed as activators. 340,000 tested, under 10 active. AID 2288, 2010;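 also: % of control where 0% means no effect; miR-21 action dims this reporter so a rising signal means less miR-21 action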
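Compounds were titrated across several concentrations (up to approximately 40 uM) and incubated 48 hours with HeLa miR-21-FLuc reporter cells (miR-21 target sequence downstream of FLuc, endogenous miR-21). Readout was firefly luciferase luminescence after lytic detection reagent.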
TDP1 block: qHTS Assay for Inhibitors of Tyrosyl-DNA Phosphodiesterase (TDP1) | Tyrosyl-DNA phosphodiesterase 1 (Homo sapiens), Q9NUW8 | recombinant TDP1, AlphaScreen DNA substrate cleavage | Potency, µM (titrated, usually from 130 µM), for inactives: at the highest dose activity change, negative = inhibition, hits mostly inhibitors | 350,000 tested, 0.28% active | AID 485290, 2010; also: potency is read from the fitted curve at half-maximal effect; % is scaled to controls: 0 for no effect and ±100 for the full control effect; nearly all actives have a fitted effect of over 40% in size
Target sequence (Q9NUW8 whole entry, looked up): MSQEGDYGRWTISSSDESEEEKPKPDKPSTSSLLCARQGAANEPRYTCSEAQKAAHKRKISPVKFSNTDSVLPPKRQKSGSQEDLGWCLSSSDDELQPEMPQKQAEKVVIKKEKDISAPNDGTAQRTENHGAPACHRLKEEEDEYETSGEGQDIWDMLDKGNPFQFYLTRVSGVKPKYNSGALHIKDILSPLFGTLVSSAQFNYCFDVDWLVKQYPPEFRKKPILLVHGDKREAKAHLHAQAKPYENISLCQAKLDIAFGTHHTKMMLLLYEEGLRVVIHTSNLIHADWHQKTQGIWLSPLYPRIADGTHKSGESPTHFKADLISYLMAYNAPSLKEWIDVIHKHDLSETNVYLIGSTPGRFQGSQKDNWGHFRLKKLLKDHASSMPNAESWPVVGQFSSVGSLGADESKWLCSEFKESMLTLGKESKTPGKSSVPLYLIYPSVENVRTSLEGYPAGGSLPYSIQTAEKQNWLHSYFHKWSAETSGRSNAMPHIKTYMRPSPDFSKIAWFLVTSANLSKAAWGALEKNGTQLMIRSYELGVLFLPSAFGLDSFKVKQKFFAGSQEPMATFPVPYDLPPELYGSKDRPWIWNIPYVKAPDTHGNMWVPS
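E. coli-derived human Tdp1, 1 nM final. Cpd preinc 15 min RT; substrate 15 nM final, 5 min RT; AS bead mix 10 ug/ml final, 10 min RT. Signal loss = tyrosine-FITC cleavage. No-enzyme wells = max signal.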
uPA generation: qHTS for Inhibitors of Cell Surface uPA Generation; cell surface uPA generation assay, qHTS; Potency, µM (doses to about 38.3 µM), for the others: top-dose activity change, negative = inhibition, usual class: inhibitors; 330,000 tested, 0.31% active; active = well fitted inhibition curve with a large enough effect; inconclusive = small, poorly fitted or top-dose-only effect; inactive = no such curve, though single readings can be large or run the other way; tested in mouse RAW 264.7 cells; also: potency is read from the fitted curve at half-maximal effect; % is scaled to controls: 0 for no effect and ±100 for the full control effect; nearly all actives have a fitted effect of over 55% in size
TDP1 cell noCPT: qHTS for Inhibitors of human tyrosyl-DNA phosphodiesterase 1 (TDP1): qHTS in cells in absence of CPT; DT40 Tdp1-/- hTDP1 cells, no CPT, ATP luminescence, 48 h; Potency, µM (series often up to 46.2 µM), for inactives: at the highest dose activity change, negative = growth inhibition, actives largely listed as inhibitors; 420,000 tested, 15% active; AID 686978, 2013; also: potency is read from the fitted curve at half-maximal effect; % is scaled to controls: 0 for no effect and ±100 for the full control effect; nearly all actives have a fitted effect of over 55% in size
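Luminescent ATP content (CellTiter-Glo) served as the growth readout. Knockout chicken DT40 cells expressing human TDP1 were exposed to compounds without camptothecin for a minimum 48 hr at 37 °C.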
TDP1 cell CPT: qHTS for Inhibitors of human tyrosyl-DNA phosphodiesterase 1 (TDP1): qHTS in cells in presence of CPT; chicken DT40 Tdp1-/-;hTDP1 cells + 20 nM CPT, ATP luminescence, 48 h; 420,000 tested, 12% active; Potency, µM (doses to about 46.2 µM), inactives show at the top dose activity change, negative = growth inhibition, usual class: inhibitors; AID 686979, 2013; also: potency is read from the fitted curve at half-maximal effect; % is scaled to controls: 0 for no effect and ±100 for the full control effect; nearly all actives have a fitted effect of over 55% in size
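Chicken DT40 Tdp1-/- cells complemented with human TDP1, 400 cells/well, exposed to compounds plus 20 nM camptothecin for at least 48 h at 37 C; viability read as ATP content by CellTiter-Glo luminescence.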
Starred values were filed as active, the others as inactive; ? = inconclusive; · = no result given; [ ] = dose if it differs, or a comment. Unless noted, calls follow the shape of the dose curve; as a rule, active = well fitted curve in the direction sought with a large enough effect; inconclusive = small, poorly fitted or top-dose-only effect, or another doubt; inactive = no such curve, though single readings can be large; an effect the other way counts as inactive or inconclusive.

SMILES | miR-21 act | TDP1 block | uPA generation | TDP1 cell noCPT | TDP1 cell CPT
CCCCNC(=O)C1CC(c2ccc(C(F)(F)F)cc2)=NO1 (configuration not stated) | -3% | 5% | 8% | 9.2µM* | 18µM*
COc1ccc(NC(=O)CCc2c(C)nn(-c3ccc(N4CCCC4)nn3)c2C)cc1Cl | -60% | 6% | · | 16µM* | ?
O=C(Nc1ccc(Cl)c(Cl)c1)Nc1cc(S(=O)(=O)N2CCOCC2)ccc1N1CCCC1 | ? | 5% | -5% | 18µM* | ?
CC(C)(C)NC(=O)C12CCC(C)(c3nc4ccccc4nc31)C2(C)C (configuration not stated) | -6% | 3% | · | 22µM* | 11µM*
COc1ccc(N2CCN(CCCNC(=O)c3ccc(CS(=O)(=O)c4ccc(Cl)cc4)o3)CC2)cc1 | 19% | 6% | ? | 21µM* | ?
Cc1ccc(N2CCN(C(=O)c3cccs3)CC2)cc1C | -27% | · | 0% | -26% | -1%
C=CCn1c(SCC(=O)NCCOC)nc2scc(-c3ccco3)c2c1=O | -9% | ? | 4% | -17% | -18%
C=CCN=C1N[C@@H](c2cccc(C(F)(F)F)c2)C(C(=O)OC)=C(C)N1CC | 10% | · | 7% | ? | ?
CC(=O)c1coc2c1cc(O)c1ccccc12 | -32% | 1% | 5% | -5% | -23%
CC(=O)N1CCN(C2c3cccc4cccc(c34)C2NS(=O)(=O)c2ccccc2)CC1 (configuration not stated) | -6% | 9% | -3% | -22% | 3%
O=C(CN1C(=O)C2(SCC(=O)N2c2ccccc2)c2ccccc21)Nc1ccccc1C(F)(F)F (configuration not stated) | 6% | -3% | · | ? | 23µM*
O=C1c2ccccc2C(=O)N1OCc1ccccc1[N+](=O)[O-] | -16% | 2% | 0% | -2% | -4%
Cc1ccc(-n2sc3cc(F)ccc3c2=O)c(C)c1 | · | · | · | 2.3µM* | 2.9µM*
Cc1oc(CN2CCOCC2)cc1C(=O)O | 0% | 2% | 3% | 0% | 21%
CCCN1CCC(=NNc2ccc(S(=O)(=O)N(CC)CC)cc2[N+](=O)[O-])CC1 | 17% | 3% | -13% | 2.6µM* | 2.1µM*
O=C(CC(=O)c1cccs1)c1ccncc1 | · | · | -4% | 29µM* | 21µM*
Cc1ccsc1/C=C/c1ccc2ccccc2n1 | -3% | · | -5% | ? | ?
COc1cc(C(=O)NCCOc2ccccc2)cc(OC)c1OC | -7% | · | 9% | -8% | 27%
Cc1ccc(NC(=O)Cn2nc(-c3ccccc3Cl)ccc2=O)c(Br)c1 | -8% | 8% | -1% | -2% | 4%
O=C(/C=C/c1ccccc1)OCC(=O)N1CCCC1 | · | 0% | 6% | 15% | 1%
Oc1ccc(Nc2ccc3ccccc3c2)cc1 | · | · | -8% | 23µM* | 18µM*
Cc1nn(Cc2ccccc2)c(C)c1NC(=O)CSc1nc2c(c(C(F)(F)F)n1)CCc1ccccc1-2 | -9% | 1% | 2% | ? | ?
CCCn1c(SCC(=O)c2c(C)[nH]c(C)c2C(=O)OCC)nc2ccccc21 | 0% | 4% | 0% | ? | 16µM*
CN(C(=O)CN1CCN(c2cnn(-c3ccccc3)c(=O)c2Cl)CC1)C1CCS(=O)(=O)C1 (configuration not stated) | · | 0% | 2% | 3% | -4%
CC(C(=O)Nc1ccccc1)N(C)CCOc1ccc(Br)cc1 (configuration not stated) | 1% | 9% | 0% | -27% | 1%
SMILES | miR-21 act | TDP1 block | uPA generation | TDP1 cell noCPT | TDP1 cell CPT
Cc1ccc(CNS(=O)(=O)c2ccc(-c3cnc(C4CC4)o3)cc2)cc1 | 1% | -14% | 0% | ? | ?
CCC(Sc1nc2n[nH]c(C)c2c(=N)n1-c1ccc(Br)cc1)C(=O)N(CC)CC (configuration not stated) | -2% | 7% | · | 15µM* | 18µM*
CCOc1ccc(NC(=O)C2CCCN(S(=O)(=O)c3ccc4c(c3)CCCN4C(C)=O)C2)cc1 (configuration not stated) | 7% | 3% | 6% | -24% | 1%
O=C(NCc1ccccc1)c1nc2c(nnn2Cc2cccc(Cl)c2)c(=O)[nH]1 | -9% | 7% | 5% | -22% | -15%
CCOc1ccc(CCNC(=O)COC(=O)c2sccc2C)cc1OCC | · | 5% | -1% | 13µM* | ?
O=C1C(Cl)=C(NCc2cccnc2)C(=O)c2ccccc21 | ? | · | -11% | 8.2µM* | 13µM*
CCc1nc(SCc2ccc([N+](=O)[O-])cc2)n[nH]1 | -41% | 0% | -1% | -12% | -1%
CC(Cc1c[nH]c2ccccc12)NC(=O)OCCCl (configuration not stated) | -2% | 5% | -2% | ? | ?
C/C(=N\Nc1nc2ccccc2[nH]1)c1cc2ccccc2o1 | -28% | 8% | ? | 18µM* | ?
CC(C)CCNC(=O)C(c1ccc(O)cc1)N(C(=O)C1COc2ccccc2O1)c1cccc(O)c1 (configuration not stated) | ? | 3% | 5% | 21µM* | ?
Cc1ccc(/C=C/C(=O)Nc2nc3ccccc3[nH]2)cc1 | -60% | 0% | -1% | ? | 13µM*
COC(=O)C1CCN(Cc2ccc3c(c2)CN(C(=O)c2cc(-c4ccc(C)o4)[nH]n2)CCO3)CC1 | · | · | · | ? | 0.082µM*
O=S(=O)(c1ccccc1)N(Cc1nc(-c2ccccc2)no1)C1CCCCC1 | 7% | -1% | -5% | 21µM* | ?
CC1CCCCN1C(=O)c1cc2c(=O)n3ccccc3nc2s1 (configuration not stated) | -91% | 2%[0.0935 µM] | -3% | -4% | -11%
COc1ccc([N+](=O)[O-])cc1NC(=O)c1cncc(Br)c1 | -1% | 4% | 3% | -26% | 6%
CCOc1ccc2[nH]c(=O)c(CN(Cc3cccs3)Cc3nnnn3C(C)(C)CC)cc2c1 | 18% | 2% | -2% | 16µM* | 16µM*
N#C/C(=C\c1ccc(-c2ccc(C(=O)O)cc2)o1)c1nc2ccccc2[nH]1 | -18% | 0%[12.3 µM] | -5% | ? | ?
O=C(COc1nsnc1N1CCOCC1)Nc1cccc(Cl)c1 | 0% | 8% | -3% | -12% | -5%
NC(=O)Nc1ccc(C(=O)OCC(=O)Nc2cccc(S(=O)(=O)NC3=NCCC3)c2)cc1 | · | -1% | 7% | 2% | 9%
